# Measured values reported in ChEMBL document CHEMBL4513216, “Probing the Open Global Health Chemical Diversity Library for Multistage-Active Starting Points for Next-Generation Antimalarials” (ACS Infect Dis, 2020).
# Screen size: about 65,000 compounds; about 2,100 (3.2%) showed an effect of 50% or more. The median lay at about -52%. The list comes from a sample in which strong results are over-represented; it also holds similar structures and randomly drawn compounds.
# Tested on: Plasmodium falciparum
# Assay: Screen against P. falciparum Asexual Blood Stage (ABS), at 5uM
# Assay type: functional, Dd2
# Settings: tested at 5 uM
row,SMILES,INHIBITION
1,CCN(CC)C1CCN(C(=O)c2cc3cc(C)cc(C)c3nc2C)CC1,56.8%
2,Nc1nnnn1NCc1cccc(Cl)c1Cl,-65.4%
3,CCc1c(C)sc2ncnc(N3CCN(C4CCOCC4)CC3)c12,33.7%
4,Cc1nnc(NCc2cccnc2OCC(F)(F)F)c(C#N)c1C,-46.2%
5,CN(C)C(=O)CN1C(=O)CCC12CCN(Cc1ccc(F)cc1)CC2,-99.9%
6,c1cc(CNCc2cccc3c2OCCCO3)cc(Cn2cncn2)c1,48.9%
7,Cc1cnc(NC(=O)c2csc(NCC(C)C)n2)s1,-175%
8,Cc1cn2c(n1)CCC(NC(=O)CCCOCc1ccccc1)C2 (stereo not given),-45.8%
9,Cc1nc(C(C)C)sc1C(=O)NCCn1nc2ccccn2c1=O,59.1%
10,Cc1nn(C)c(C)c1C1CCCN1Cc1nc2ccccc2n1C (stereo not given),1.9%
11,Cc1ccc2nc(C3CCCN3Cc3cccc(CCN)c3)[nH]c2c1 (stereo not given),41.2%
12,CC(=O)N1CCC2(CCN(Cc3cccc(F)c3)CC2)CC1,-58.8%
13,CC(Nc1cnn(C)c(=O)c1Cl)c1ccc(F)cc1 (stereo not given),-75.2%
14,CCCc1cc(N2CCC(NC3CCC(O)CC3)CC2)nc(C)n1 (stereo not given),-161%
15,N#Cc1ccc(C2CC(=O)Nc3c2cnn3C2CCCC2)cc1 (stereo not given),53.3%
16,Cc1cc(-c2nn(C)c(Cl)c2CN2CCOCC(O)C2)no1 (stereo not given),-22.3%
17,COc1cccc(CN2CCC3(CC2)CCN(c2ncccn2)C3)c1,0.0663%
18,CSCc1noc(CNC(=O)C2CCN(C3CCCCC3)CC2)n1,-24.2%
19,CCNC(=O)C1CCN(Cc2ccc(C(=O)Nc3nnc(C)s3)cc2)C1 (stereo not given),-162.2%
20,CCn1ncc2c1CN(CCc1cccc(Cl)c1)CC2COC (stereo not given),-27.5%
21,Cc1ccc(CN2C(=O)CCC23CCC(NCC2CCOC2)CC3)cc1 (stereo not given),-1.23%
22,CC(C)c1ccc(CNC(C)c2ccc(S(C)(=O)=O)cc2)cc1 (stereo not given),53.6%
23,O=C(C1CCCC1)N1C[C@@H](c2ccsc2)[C@@H]2CN(C3CCCC3)CC[C@@H]21,54.7%
24,OC1CCN(c2ccnc(NCCc3ccccc3Cl)n2)CC1,-50.8%
25,CN1CCC(NCC2(O)CCCN(Cc3ccccc3F)C2=O)CC1 (stereo not given),7.93%
26,Nc1nc2cn(C3CCCC3)c(=O)c-2c[nH]1,69.9%
27,Cn1cc(CN2C[C@H]3CCC[C@@]3(COCC3CC3)C2)cn1,54.1%

row,SMILES,INHIBITION
1,CCC(CNC(=O)c1ccccc1Br)N1CCc2ccccc2C1 (stereo not given),41.5%
2,c1ccc2c(c1)CCN(c1ncnc3sc4c(c13)CCNC4)C2,-28.5%
3,COc1cc(NC(=O)NCc2nccn2C)ccc1Br,-84.1%
4,OC(CN1CCN(CC2CCCCC2)CC1)c1ccccc1 (stereo not given),3.94%
5,CN(C(=O)Nc1ccccn1)C1CCCN(c2ccccc2)C1=O (stereo not given),13.9%
6,COCC(=O)N1CCC2(CC1)CN(c1ccccn1)CCO2,-89.8%
7,CN(Cc1ccco1)[C@@H]1CN(Cc2ccc(F)cc2)[C@@H]2CCCO[C@H]12,56.5%
8,Cc1ccc(C(=O)O)cc1CNC(=O)CN1CC[C@](C)(O)C(C)(C)C1,-0.0274%
9,O=C(c1cnc(C2CC2)nc1)N1CCCC(c2nccs2)C1 (stereo not given),-138%
10,COc1cccc(F)c1CN1CCC(c2nc(C)cc(C)n2)C1 (stereo not given),23.3%
11,CN(C)c1nc(NCCc2ccccn2)ncc1F,-447%
12,CCn1ccnc1CN1CCCC1Cn1cc(C)cn1 (stereo not given),65.6%
13,CNc1nc(N2CCN(Cc3ccsc3)C(CCO)C2)nc2c1CCC2 (stereo not given),55.7%
14,CC(=O)N1CCC(Oc2ccc(Cl)cc2C(=O)N2CCCO2)CC1,-31%
15,COc1ccc(C(C)Nc2cnn(C)c(=O)c2Cl)cc1OC (stereo not given),-40.4%
16,CCOc1ccccc1C(N)CC(C)C (stereo not given),33.2%
17,Cc1ccc(S(=O)(=O)N2CCC(N3CCCCC3)CC2)cc1C,65.9%
18,O=C(Cc1ccccc1)N1CCC(c2nnc(-c3ccccn3)o2)CC1,2.71%
19,COc1ccc(C2=Nn3c(CCN)nnc3-c3ccccc3C2)cc1,32.1%
20,CC(NC(=O)CSCC(N)=O)c1ccc(Oc2ccccc2)cc1 (stereo not given),-25.1%
21,CNS(=O)(=O)c1cccc(C(C)NCc2cccc(O)c2)c1 (stereo not given),3.69%
22,C[C@@H](O)CNC(=O)c1nc(CC(=O)Nc2ccccc2)no1,-40.2%
23,O=C(NCCN1CCC(c2cccs2)CC1)c1ccccc1C(F)(F)F,34.2%
24,COCc1cn([C@@H]2c3ccccc3C3(CCNCC3)[C@H]2O)nn1,-24.9%
25,NCC1Cc2cccc(-c3nccc(N4CCC(O)CC4)n3)c2O1 (stereo not given),20.4%
26,c1cnc(N2CCOC3(CCN(CC4CCOC4)CC3)C2)nc1 (stereo not given),-13%
27,Cn1cc(C2CCCN2C(=O)CCCc2ccccn2)cn1 (stereo not given),-94.3%

row,SMILES,INHIBITION
1,CC(=O)NC1CCCN(Cc2ccn(C)c(=O)c2)C1 (stereo not given),-10.7%
2,CCCn1ncc(CN(Cc2ccsc2)Cc2ccco2)c1C,-122%
3,O=C(c1ccccn1)N1CCC2(CC1)COC(COCC1CCCC1)C2 (stereo not given),-14.7%
4,COc1c(CNC2CCCOc3ccc(F)cc32)c(C(C)C)nn1C (stereo not given),38.8%
5,CC(C)CC(C)NC1CCN(c2cccc(-c3cscn3)c2)CC1 (stereo not given),51.8%
6,CCN1CCCC1CN(CCN(C)C)S(=O)(=O)c1cccc(C#N)c1 (stereo not given),60.4%
7,COc1ccc(CC(=O)NC(C)c2nc3cccnc3n2C(C)C)cc1 (stereo not given),-100%
8,CCN1CCCN(C(=O)c2ccc(NC(=O)CC(C)C)c(C)c2)CC1,-98.5%
9,CN(C)c1ccc(CNC2=NCCCN2)cc1,-56.7%
10,CN1CCCCC1c1ncc2c(n1)CCN(Cc1ccccc1Cl)C2 (stereo not given),41.5%
11,COc1cccc(CNC2CCCOc3cc(C)ccc32)n1 (stereo not given),68.4%
12,CN(C)CC(=O)N1CCCC1c1cncc(Oc2ccc(F)cc2)n1 (stereo not given),61.2%
13,Cc1nc(-c2cccnc2)ncc1C(=O)N1CCC(C(C)N(C)C)CC1 (stereo not given),-79.6%
14,OC1(CN2CCC(Oc3cccc(C(F)(F)F)c3)CC2)CNCCOC1 (stereo not given),64.7%
15,O=C(c1csc(-c2ccc(C(F)(F)F)cc2)n1)N1CCCNCC1,-4.67%
16,NCC(=O)N1CCC(c2cccc(Oc3ccccc3)n2)CC1,-20.5%
17,CC(C)n1nc(CN2CCCC2)c2c1CN(CC1CC1)CC2,55.7%
18,c1ccc(-c2noc(CCNC3CCOC4(CCOCC4)C3)n2)nc1 (stereo not given),-80.1%
19,CC(C)Nc1nc(N2CCCC2)nc2c1CCN(S(C)(=O)=O)CC2,51.5%
20,CN(C(=O)Nc1ccncc1)C1CCN(c2ccc(Cl)cc2)CC1,-10.2%
21,CCCC(=O)N1CCCN(C(=O)c2oc(C)nc2C)CC1,-111%
22,O=S(=O)(c1ccc(Cl)s1)N1CCN(Cc2nc(-c3ccco3)cs2)CC1,-66%
23,COc1ccc2c(c1)OCC(CNC1CCc3nc(C)nn3C1)=C2 (stereo not given),-98%
24,CCC(CC)C(=O)NCc1cn2cc(Br)ccc2n1,1.4%
25,COC(=O)c1ccc(CN(C)C(=O)c2cnsn2)cc1,-39.8%
26,Cc1nc(C)n(CC2CCCN2Cc2ncc(C(C)(C)C)o2)n1 (stereo not given),61.9%
27,CN1CCN(Cc2ccccc2CNC(=O)c2ccc(Br)cc2)CC1,46.2%

row,SMILES,INHIBITION
1,COc1cc(-c2cccc3c2OC(CN)C3)cc(OC)c1OC (stereo not given),46.9%
2,Cc1ccc(CN2CCOCC3(CCN(Cc4cccs4)C3)C2)o1 (stereo not given),41.9%
3,O=C(c1cnc2[nH]c(=O)[nH]c(=O)c2c1)N1CCCC1C1CCCCC1 (stereo not given),0.342%
4,O=C(CCc1ccccc1)NCC1CCN(Cc2ccsc2)CC1,19.8%
5,Clc1cccc(Cl)c1CNCCOc1ccccn1,-77.7%
6,Cc1csc(CCCNC(=O)NC2CC(=O)N(C(C)(C)C)C2)n1 (stereo not given),-57%
7,Cc1cc(F)ccc1S(=O)(=O)N1CCN(C)c2ccncc21,22.6%
8,CC(C1CCN(Cc2ccc(N(C)C)nc2)CC1)N1CCOCC1 (stereo not given),-5.43%
9,CCS(=O)(=O)N1CC(=O)N(Cc2ccccc2OC)CC(O)C1 (stereo not given),-105%
10,CCN(C(=O)CN1CCCC1c1ccc(OC)cc1)c1ccccc1 (stereo not given),18.8%
11,CN(C)CCNC(=O)c1cc(-c2cnc(N3CCCC3)nc2)cn1C,-123%
12,Clc1ccc(C2(NCc3noc(C4CC4)n3)CCC2)cc1,16.7%
13,CC(NC1CCN(CCS(C)(=O)=O)CC1)c1ccc(Cl)cc1 (stereo not given),58.2%
14,CN1CCCCC12CCN(C(=O)c1cccn1C)CC2,-27%
15,O=S1(=O)CCC(CNS(=O)(=O)N2CCc3ccccc3C2)C1 (stereo not given),-114%
16,CN1CCN(Cc2ccccc2CNC(=O)c2ccc(Br)cc2F)CC1,48.8%
17,Cc1cc(N2CCCN(c3nc(C)nc(C)c3C)CC2)ccn1,58%
18,COc1ccc(Oc2cccc(C#N)n2)cc1CN1CCCC1,-20.2%
19,CCn1c(CN2CCN(CCO)CC2)nc2c(F)cccc21,10.6%
20,CC(C)CC(=O)Nc1cccc(CNCc2cccs2)c1,-70.1%
21,CCn1cc2c(n1)CN(Cc1ccc(C)o1)CC2COCC1CC1 (stereo not given),-68.6%
22,Cc1csc2c(C3CCCN(C(=O)CCn4ccnc4)C3)nc(C)n12 (stereo not given),-97.3%
23,O=C(C1CCCC1)N1CCOC(c2nc(-c3ncccn3)no2)C1 (stereo not given),-66.9%
24,Cc1nc(CN2CCCC23CCN(c2nc4ccccc4s2)CC3)co1,9.68%
